D1 mod – allosteric modulators of human D1 dopamine receptor | P21728 | HEK293 D1, CRE-luciferase, dopamine EC30 potentiation; actives deviate in either direction | B-score at 10 µM | 58,000 compounds, 5.9% hits;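 active = luminescence count or its row- and column-corrected plate score outside the 99.7% band of the plate's sample wells, on either side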
DAT uptake mod – modulates human dopamine transporter uptake under cocaine; 110,000 compounds, 1.3% hits; LLC-PK1 hDAT cells, [14C]-dopamine uptake with cocaine IC80; actives deviate in either direction; Q01959; B-score at 10 µM;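 active = Z score or B-score, a plate-position-corrected score, falls beyond the plate's 99.7% confidence bounds, in either direction; inactive = both scores lie inside the 99.7% bounds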;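 note: scored against the spread of the other compound wells on the same plate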
FXIa mix inh – factor XIa (human) inhibition, mixture screen | P03951 | purified FXIa, fluorogenic substrate, pooled mixtures | inhibition, % at 5 µM | 62,000 compounds, 0.19% hits | AID 680;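 note: each value is inhibition by a whole ten-compound pool holding the compound; 0% = enzyme with no mixture and 100% = wells lacking enzyme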
M1 ag – activates the M1 muscarinic receptor; AID 626; B-score at 10 µM; CHO-M1 cells, Fluo-4 calcium fluorescence, agonist mode; stronger effect = higher value; 64,000 compounds, 3% hits;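 active = fluorescence rise, raw or as B-score row- and column-corrected plate score, outside the 99.7% band of its plate's samples, either direction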
M1 antagonist – antagonists of rat M1 muscarinic receptor | P08482 | B-score at 10 µM | 64,000 compounds, 3.4% hits | CHO-M1 cells, Fluo-4 calcium, ACh EC80 antagonist mode; stronger effect = lower value | AID 628;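 active = calcium fluorescence response, raw or row-and-column corrected B-score, differing from the plate sample mean either way at a set confidence level, mostly lower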
Target sequence (P08482 whole entry, looked up): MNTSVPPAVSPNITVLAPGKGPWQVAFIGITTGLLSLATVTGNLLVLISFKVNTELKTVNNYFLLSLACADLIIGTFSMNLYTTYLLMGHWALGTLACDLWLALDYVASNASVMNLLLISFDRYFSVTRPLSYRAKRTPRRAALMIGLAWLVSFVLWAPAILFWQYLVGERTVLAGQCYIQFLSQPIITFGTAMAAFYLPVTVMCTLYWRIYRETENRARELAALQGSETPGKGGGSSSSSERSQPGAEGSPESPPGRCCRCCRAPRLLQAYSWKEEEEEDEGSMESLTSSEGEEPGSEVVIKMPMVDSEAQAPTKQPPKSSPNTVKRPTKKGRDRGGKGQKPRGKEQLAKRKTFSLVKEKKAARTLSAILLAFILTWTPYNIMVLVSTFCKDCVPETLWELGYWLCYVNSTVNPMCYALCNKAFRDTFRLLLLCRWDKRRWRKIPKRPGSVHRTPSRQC
FXIIa inh mix – blocks human factor XIIa in pooled compound mixtures; P00748; purified FXIIa, fluorogenic substrate; inhibition, % at 5 µM; 62,000 compounds, 0.2% hits;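 note: 0% = enzyme without compound and 100% = no enzyme blank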
Numbers without * were called inactive; . = no result given. Rows were chosen to be rich in hits. Some 7.4% of all compounds tested hit in one or more screens of this group. Cut-off read from the data, not from the text of the source, unless noted: active = inhibition above about 20% (passing the limit was not always enough); inactive = the rest.

SMILES	D1 mod	DAT uptake mod	FXIa mix inh	M1 ag	M1 antagonist	FXIIa inh mix
O=C1CC(c2ccccc2)N1c1ccccc1 (stereo not given)	.	-0.801	.	.	.	.
COc1ccc2[nH]c(C)c(CCN(Cc3cccs3)C(=S)Nc3ccc(F)cc3)c2c1	.	-0.946	.	.	.	.
O=C(Nc1cccnc1)Nc1ccc(F)c(Cl)c1	.	-4.3*	-2.8	-1.04	-0.864	4.1
CCCCN(CC)Cc1ccc(CNC(=O)Nc2ccc(OCC)cc2)o1	.	-4.12*	.	.	.	.
O=C(O)C1C2C=CC3(CN(Cc4ccncc4)C(=O)C13)O2 (stereo not given)	.	-8.7*	13.9	.	.	5.8
CCOc1cc(N2CCOCC2)c(OCC)cc1NC(=O)c1nc2nccc(C)n2n1	-0.391	.	10.1	4.86*	-0.121	18.1
COCCCNC(=S)NNC(=O)c1cccnc1	.	0.554	.	.	.	.
O=C(O)C1C2C=CC3(CN(Cc4ccccn4)C(=O)C13)O2 (stereo not given)	0.158	-1.16	9.6	-0.0837	-0.041	3.3
Nc1c2c(nc3ccn(Cc4ccccc4)c(=O)c13)CCC2	-3.23*	0.851	-2.6	0.733	-0.79	8.5
CCc1nnc(NC(=O)c2cc3c(s2)CCCCC3)s1	-2.42*	-0.169	3.2	-0.267	0.635	0.2
O=C(O)CCCN=CC1=C(O)C(C(=O)c2ccccc2)CCC1=O (stereo not given)	.	1.82*	.	.	.	.
COc1ccc(NC(=O)NCc2ccccn2)cc1OC	0.067	0.0421	4.5	-0.479	-0.293	3.2
COC(=O)c1ccccc1NC1=C/C(=N\S(=O)(=O)c2cccs2)c2ccccc2C1=O	.	-3.04*	.	.	.	.
CC(C)n1c(SCc2ccc(Cl)cc2)nc2c1c(=O)[nH]c(=O)n2C	1.87	-3.05*	6.3	-0.144	0.0925	-17.6
N#Cc1ccc(N2CCN(c3ccc(F)cc3)CC2)cc1	.	0.207	.	.	.	.
CCOc1cc(-c2ccccc2)nc(N)n1	8.15*	1.33	7.4	0.612	0.723	2.9
O=C(CSc1nnc(C2CC2)n1Cc1ccccc1)N1CCN(S(=O)(=O)c2ccccc2)CC1	0.451	-7.41*	0.3	0.0729	-2.04	4.1
O=C(CN1CCC(n2nnc3cc(F)ccc32)CC1)Nc1ccccc1N1CCOCC1	-3.13*	1.69	.	0.345	-0.0668	.
O=C(COc1ccc(Cl)cc1Cl)Nc1ccccn1	-4.48*	0.00318	0.1	-0.894	-0.188	-0.9
COc1ccc(-c2nsc3c(N4CCCC4)ncnc23)cc1	-4.38*	1.03	5.5	-0.178	-0.541	2.0
C=CCn1c(SCC(=O)NC2CCCCC2)nnc1C(C)NC(=O)c1cccs1 (stereo not given)	-1.84	0.973	-6.1	-1.11	-0.592	3.8
COc1ccc(-c2cn3cc(Cl)ccc3n2)cc1OC	-0.018	0.926	3.8	-0.336	-0.0627	4.0
CC(C)Cn1c2nc3ccccc3nc2c2c(=O)n(CCN3CCOCC3)cnc21	4.79*	0.492	3.1	-1.13	-0.0478	2.6
CCOc1ccccc1C(=O)N1CCN(C(c2ccccc2)c2ccccc2)CC1	.	-0.495	.	.	.	.
O=C(Nc1ccc2c(c1)OCO2)C(c1ccc(Cl)cc1)N1CCN(C(=O)c2ccco2)CC1 (stereo not given)	-0.0856	2.36*	9.3	-1.32	-0.223	2.3
SMILES	D1 mod	DAT uptake mod	FXIa mix inh	M1 ag	M1 antagonist	FXIIa inh mix
Fc1cccc(-c2cc3nc4c(c(N5CCN(c6cnccn6)CC5)n3n2)CCCC4)c1	0.299	.	-1.1	13.9*	0.00261	-0.7
COC(=O)c1ccsc1NC(=O)c1ccc2c(c1)OCCO2	3.79*	-0.415	3.5	1.44	0.284	8.4
COc1ccc(CCn2c(SCC(=O)Nc3cc(C)on3)nc3ccccc3c2=O)cc1OC	.	.	4.5	1.66	-1.41	-16.8
CC1(C)Cc2c(sc(/N=C/N3CCCC3)c2C#N)C(C)(C)N1	.	0.297	.	.	.	.
CC12CCC(=O)N1c1ccccc1C(=O)N2c1ccccc1 (stereo not given)	-0.571	0.0389	-3.5	1.05	2.28*	18.1
O=c1c(Cc2ccccc2O)c(O)nc2n1CCCS2	-2.33*	-0.942	4.6	0.63	0.0831	11.0
CCCCS(=O)(=O)/C=C\C1C2C=CC(C2)C1S(=O)(=O)CCCC (stereo not given)	-0.216	-1.48	7.1	-0.018	0.216	6.4
C#CCOCCOCCOCCNc1nc(N2CCN(C(=O)C([C@@H](C)CC)n3cc(C(N)CO)nn3)CC2)nc(N2CCN(C(=O)[C@H](CCC(=O)O)n3cc(C(N)Cc4ccc(O)cc4)nn3)CC2)n1 (stereo not given in full)	.	0.000932	.	.	.	.
CCC1=NC(c2ccccc2)N(O)C1(C)C (stereo not given)	.	-0.601	.	.	.	.
O=S(=O)(c1ccccc1)N1CCN(c2nnnn2-c2ccccc2)CC1	-0.35	-1.18	3.3	-0.315	-0.9	6.9
O=C(NCc1cccs1)C(NS(=O)(=O)c1cccc2nsnc12)c1ccccc1 (stereo not given)	0.109	-0.0602	10.5	0.308	0.136	12.6
Cc1cccc(Nc2nc(N)nc(CN3CCN(c4ccccc4)CC3)n2)c1	-0.0489	1.79	0.1	-0.664	0.00376	-4.5
Nc1nc(CN2CCN(c3ccc(F)cc3)CC2)nc(N2CCCc3ccccc32)n1	-0.429	-2.65*	6.2	0.0651	-0.0694	3.2
COc1cc(Nc2cc(C)nc3ncnn23)cc(OC)c1	0.0177	-0.535	0.2	1.38	-0.799	1.5
O=S(=O)(CCn1cccc1)CCn1cccc1	0.138	-0.735	14.8	-0.519	2.25*	4.1
Cc1cc(NCCCn2ccnc2)n2nc(C)c(-c3ccccc3)c2n1	.	0.44	.	.	.	.
CCCCCCn1c(N2CCC(C)CC2)nc2c1c(=O)[nH]c(=O)n2C	17.9*	0.0142	-2.7	-1.45	-0.403	-16.6
O=C(CSc1ncccn1)Nc1ccccc1	.	0.667	-12.7	1.2	1.86*	-6.3
COC(=O)c1ccc(C(=O)Nc2ccc(N)cc2N)cc1	0.575	-1.9	23.0*	0.0698	0.31	4.7
O=C(Nc1ccc2c(c1)OCO2)C(c1ccccc1)N1CCN(C(=O)c2ccco2)CC1 (stereo not given)	-0.717	-1.77	-17.7	.	.	-4.6
Cn1nc(C(=O)N2CCN(S(=O)(=O)c3ccccc3)CC2)c2ccccc2c1=O	-0.0896	0.905	0.1	-0.0704	-0.296	5.5
CCOc1cc(N2CCOCC2)c(OCC)cc1NC(=O)Cc1ccccc1OC	.	0.805	.	.	.	.
CCOc1ccc2nc(NC(=O)CN3CCC(n4nnc5cc(F)ccc54)CC3)sc2c1	-0.694	4.3*	3.9	0.519	-1.92	31.5*
Cc1ccc(S(=O)(=O)N2CCN(C(=O)c3nn(C(C)C)c(=O)c4ccccc34)CC2)cc1C	.	-0.399	.	.	.	.
COc1ccc(OC)c(NC2=NC3(CCCCC3)N=C(N)N2)c1	-5.21*	0.0691	4.6	0.0346	-0.494	11.7
CCCCn1c2nc3ccccc3nc2c2c(=N)oc(C)nc21	6.58*	.	-3.6	3.95*	-0.199	2.7
Cc1c(C)c2cc(Cl)c(O)c(CN3CCN(C)CC3)c2oc1=O	.	0.297	.	-0.446	0.531	.
O=C(O)CSc1nnc(-c2cccnc2)n1Cc1ccccc1	-0.0327	-7.05*	5.1	0.254	-0.821	1.6
